# The supplement of paper PMC6555819
# Tests used:
# Assay in all cases: PBM binding z-score (relative to random genomic background probes); higher = stronger binding; sequences stand for … in GC…GCGATTGACAGCGTAGAATGAAGG
# [1] = test system: PPARg:RXRa DBDmut IVT, anti-RXR (DBD mutation: RXRa K156A/R161A, NR concentration 270 nM, RXRa partner concentration 90 nM)
# How it was run: (§1)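 Scanned fluorescence from custom Agilent 4×180K protein-binding microarrays was regression-normalized. Binding z-scores use random background probes as reference. Ligand-free nuclear receptor dimers were incubated on the arrays for 1 h and detected with antibodies against each partner (one per run).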
# [2] = test system: PPARg:RXRa IVT, anti-PPARg (NR concentration 270 nM, RXRa partner concentration 90 nM)
# How it was run: as §1
# [3] = test system: PPARg DBDmut:RXRa IVT, anti-PPARg (DBD mutation: PPARg1 K132A/R137A, NR concentration 270 nM, RXRa partner concentration 90 nM)
# How it was run: as §1
# [4] = test system: PPARg DBDmut IVT, anti-PPARg (DBD mutation: PPARg1 K132A/R137A, NR concentration 270 nM)
# How it was run: as §1
# [5] = test system: PPARg homodimer (NR concentration 180 nM)
# How it was run: as §1
# [6] = test system: PXR:RXRa (NR concentration 270 nM, RXRa partner concentration 90 nM)
# How it was run: as §1
# [7] = test system: PXR homodimer (NR concentration 270 nM)
# How it was run: as §1
# [8] = test system: RARa:RXR (NR concentration 270 nM, RXRa partner concentration 90 nM)
# How it was run: as §1
# [9] = test system: RARa homodimer (NR concentration 270 nM)
# How it was run: as §1
# [10] = test system: RARb:RXRa (NR concentration 270 nM, RXRa partner concentration 90 nM)
# How it was run: as §1
Sequence,PBM binding z-score [1],PBM binding z-score [2],PBM binding z-score [3],PBM binding z-score [4],PBM binding z-score [5],PBM binding z-score [6],PBM binding z-score [7],PBM binding z-score [8],PBM binding z-score [9],PBM binding z-score [10]
TCTATTAGTTGAAGGGGAACCGACGAGTCCGTTT,3,0.249,1.26,0.473,1.97,1.04,1.09,0.424,1.8,0.752
TATACAGGGTTAAAGGCCAGAGTACGAATGTCGA,0.697,2.95,1.23,1.68,1.75,1.82,0.41,2.44,0.668,2.13
TGAATGAGGTTAAAGATCAGGAAACGTGGCGTCG,2.17,3.35,0.769,0.42,1.22,2.17,-0.325,3.49,-0.294,1.94
CCTACAGGGCCAAAAAGGTCATTGATGCCGATAA,-0.0995,0.938,-1.38,-1.06,2.94,5.28,4.66,5.28,1.42,4.26
TCGAGTAGGTTAGGGGCATTCACAATGGCGTCGA,2.39,1.39,-0.325,-0.622,0.582,0.481,0.107,0.506,-0.0724,0.977
CCTACTGGGCCATTCAGAGGTCAGTGATCATATG,4.58,3.89,-0.582,-0.353,2.08,2.28,0.543,2.64,0.443,2.77
CCTAGTTGGTCAGGAGGTCACACACCGGATATGA,1.79,3.68,0.499,0.258,3.9,4.41,1.41,4.76,2.91,3.82
CCAACTGGGCCATCAGGTCATTGATATCAACGTT,5.15,4.92,-0.74,0.0786,1.32,1.59,0.906,1.67,0.182,2.05
CCTAGTTGGTCAGGAGGTGACACACCGGATATGA,0.676,2.36,0.321,-0.109,1.41,0.171,0.895,0.496,0.818,1.25
CCGACTAGGTTATGGGGCATTCAGGCAACGGTGA,3.02,3.3,-0.895,-0.581,1.05,-0.0889,-0.0769,0.303,-0.167,0.869
TCATATAGGTAATACAGGTGATAGTCGGCATCTA,4.04,3.01,1.19,2.05,1.08,0.592,0.285,0.723,1.73,0.484
TTACCAATGTGAAGGTCGTTGATCCCTCTGTAGA,0.314,0.221,-0.143,0.211,0.84,1.37,0.539,1.45,0.451,0.862
TCTTGTAGATCACCAGGTTAAGAAAGCTGGCCAA,2.51,1.98,-0.0157,0.181,0.18,0.513,-0.16,0.889,0.399,0.639
CGTCCAAGGTCATAGGAGGTTAGTGAAGACAGAT,2.69,3.67,0.657,-0.0801,3,5.46,2.22,4.61,1.31,5.06
ACTATTAGTTGACTTAGGGCAACCTATACGACGC,0.195,0.726,1.42,1.54,0.623,0.356,0.265,0.516,0.697,0.924
ATCTCTTGGTAAGACTCAGTTCAGTGAAGAACGC,0.682,0.216,1.42,1.19,1.11,1.12,2.04,0.274,1.84,0.518
AGTCAAAGTTCAGGACGAGGTAACGCAAAGCACG,-0.0629,1.75,0.41,-0.132,1.73,2.72,1.03,2.78,0.826,4.33
CTCGATAGGTCGTGCTCAGGTGAGTATACCAAAC,0.241,0.78,-0.285,0.141,0.257,0.623,-0.52,1.44,-0.705,1.77
CCAGACAGGTGAGAACGTAACTCAGCCTCGATTA,0.85,0.49,0.0295,-0.354,0.692,-0.267,0.209,-0.0422,0.428,0.192
CCTCGGAGGAAAACAGGAGGTCAGAGCTGCCAGA,-0.518,0.00562,-1.65,-1.51,1.04,1.5,0.172,1.95,0.262,1.53
AATACAGGCTCATCGTAGGCCAGAGTACGCACAG,-0.148,-0.0891,0.24,-0.0374,-0.257,-0.568,-0.37,-0.622,0.466,-0.11
ATCCCTAGGTAACCAAGTTCAGTGAATGCCGAAC,-0.197,0.606,-0.0937,0.0123,0.495,2.03,1.88,0.847,0.816,1.25
TCTTGTAGATCAAGCAGGTTGAGAAAGCCTGAGT,1.7,0.256,-0.788,-0.244,-0.463,0.124,-0.29,-0.172,-0.364,-0.242
TAGCTTAGGTCATTCAGGGGCCAGTATAGAAAGC,1.24,1.84,0.465,1.33,2.5,2.96,0.636,4.06,0.433,3.88
GCTAGTTGGTCATTAAAAGGTCACACACCGGTCG,1.97,2.97,-0.134,0.443,4.31,5.25,1.39,6.14,1.98,4.4
